Measurements: PubChem BioAssay
Activity calls are given as the source filed them.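 The calls were made as follows, unless noted: active = fluorescence slope higher than the sample average by over 3 SD (cut at about -0.22 in these data, passing the limit was not always enough); inactive = the rest.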

Key:
[1] = inhibitors of TNFa-induced NFkB p65 translocation, primary screen, imaging, HUVEC, MLSMR starter and 10KST1 sets (AID 438;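 active = inhibition above 20% together with a positive visual image hit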;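 also: compound added about 3h40 before a 20 min TNFalpha stimulation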;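 as to inhibition: signal is the nuclear over cytoplasmic p65 intensity ratio per well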); settings: HUVEC TNFa-induced p65 nuclear translocation; cell count: measured here: nuclei count (cytotoxicity indicator), at 2.08 µM; inhibition: at 2 µM, stronger effect = higher value, 0% TNFa-plus-vehicle, 100% no-TNFa wells
[2] = inhibitors of mutant huntingtin aggregation, primary screen, imaging, exon1htt(103Q)mCFP cells, high-content imaging (AID 483;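 active = visual image review flags a hit and inhibition of aggregation exceeds 20%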;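 also: compound exposure lasted 3 days before fixation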;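 as to nuclei count: percent of the per-plate median nuclei count of sample wells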); settings: exon1htt(103Q)mCFP cell line, aggregate imaging, at 2 µM; inhibition of aggregation: stronger effect = higher value; nuclei count: measured here: cell count, toxicity
[3] = inhibitors of E-selectin induction by TNFa, primary screen, imaging, HUVEC, immunofluorescence, MLSMR starter and 10KST1 sets (AID 487;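 active = visually confirmed hit in the image check and inhibition above 20%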;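 as to inhibition: signal is fraction of cell area covered by stained E-selectin grains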;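 as to nuclei count: 100% = median nuclei count of all wells on the same plate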); settings: HUVEC TNFalpha-induced E-selectin immunofluorescence imaging, at 2 µM; inhibition: stronger effect = higher value; nuclei count: measured here: cell number, toxicity
[4] = molecular target: Voltage-gated potassium channel subunit beta-2 (Rattus norvegicus) (UniProt P62483); assay: KvBeta enzyme negative modulators, primary screen, biochemical, NADPH fluorescence (AID 622); settings: recombinant KvBeta, 4-cyanobenzaldehyde reduction, at 10 µM, stronger effect = higher value;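 also: slope of raw intensity against log time taken from 70 to 1610 s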
[5] = molecular target: Voltage-gated potassium channel subunit beta-2 (Rattus norvegicus) (UniProt P62483); assay: KvBeta positive modulators, primary screen, biochemical, NADPH fluorescence (AID 623;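 active = NADPH fluorescence slope more negative than the mean of all samples by about 3 SD, 99.7% confidence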;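 also: fluorescence intensity change per second fitted from 20 to 320 s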); settings: Recombinant KvBeta, NADPH fluorescence decrease slope, 10 min; at 10 µM; stronger effect = lower value
[6] = molecular target: Alpha-2C adrenergic receptor (Homo sapiens) (UniProt P18825); assay: modulators of alpha2C/GIRK thallium flux, primary screen, cell-based, HEK293 alpha2C/GIRK1/2 (AID 624;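 active = fluorescence slope after compound addition differing from the mean of all screened samples at 99.7% confidence, in either direction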;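 also: slope of fluorescence ratio to pre-addition baseline per second over 15 to 24 s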); settings: thallium flux BTC fluorescence, at 10 µM, actives lie on both sides
[7] = inhibitors of Sendai virus-induced IRF3 signaling, primary screen, TLR/RLR signaling modifier project, cell-based, Sendai virus stimulus, luciferase, 10K MLSCN set (AID 602276;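 active = inhibition at or above 50% at 10 µM; inactive = inhibition below 50%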;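 also: firefly luciferase from ISG56 promoter only with Renilla not read in this screen; 0% = Sendai virus plus DMSO and 100% = medium plus DMSO without virus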); settings: HEK293 RL24 IRF3 luciferase reporter, at 10 µM, stronger effect = higher value
[8] = inhibitors of poly I:C-induced TLR3 signaling, primary screen, cell-based, poly I:C stimulus, luciferase, 10K MLSCN set (AID 602277;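 active = inhibition of the reporter signal at or above 50%; inactive = inhibition below 50%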); settings: HEK293-TLR3 RL24 IRF3 luciferase reporter, at 10 µM, stronger effect = higher value

Chain of Voltage-gated potassium channel subunit beta-2 (Rattus norvegicus) (P62483 whole entry, looked up): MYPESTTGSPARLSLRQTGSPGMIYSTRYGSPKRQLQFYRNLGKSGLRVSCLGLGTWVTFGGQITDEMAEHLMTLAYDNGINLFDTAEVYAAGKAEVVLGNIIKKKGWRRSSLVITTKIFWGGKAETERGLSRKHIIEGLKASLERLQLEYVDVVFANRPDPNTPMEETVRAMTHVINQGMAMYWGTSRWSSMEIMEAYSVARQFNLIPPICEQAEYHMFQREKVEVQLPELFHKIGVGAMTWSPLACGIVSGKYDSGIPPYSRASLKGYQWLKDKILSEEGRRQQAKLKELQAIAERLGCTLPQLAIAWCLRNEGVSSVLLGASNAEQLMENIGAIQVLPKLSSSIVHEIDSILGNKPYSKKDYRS
Chain of Alpha-2C adrenergic receptor (Homo sapiens) (P18825 whole entry, looked up): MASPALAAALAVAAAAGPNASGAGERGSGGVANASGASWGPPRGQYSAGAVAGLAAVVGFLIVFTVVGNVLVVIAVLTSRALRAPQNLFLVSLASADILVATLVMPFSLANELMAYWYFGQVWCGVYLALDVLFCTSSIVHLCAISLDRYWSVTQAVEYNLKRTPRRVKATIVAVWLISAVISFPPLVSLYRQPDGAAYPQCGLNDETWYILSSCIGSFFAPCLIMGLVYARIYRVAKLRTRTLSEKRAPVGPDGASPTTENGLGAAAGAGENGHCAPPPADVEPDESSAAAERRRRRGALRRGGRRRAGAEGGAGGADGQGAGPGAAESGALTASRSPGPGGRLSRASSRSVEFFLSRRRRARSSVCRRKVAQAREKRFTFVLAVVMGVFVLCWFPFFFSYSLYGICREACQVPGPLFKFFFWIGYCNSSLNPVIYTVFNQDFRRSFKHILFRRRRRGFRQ

Compound	cell count [1]	inhibition [1]	inhibition of aggregation [2]	nuclei count [2] [%]	inhibition [3]	nuclei count [3] [%]	fluorescence slope [4]	NADPH fluorescence slope [5]	slope [6]	inhibition [7]	inhibition [8]
CCC(C)NC(=O)C1(C)CCC(=O)N1CCc1ccc(OC)c(OC)c1 (centres undefined)	447	-5.7% (inactive)	-2.3% (inactive)	105	0.6% (inactive)	103	-0.606 (inactive)	-8.3e-06 (inactive)	0.00621 (inactive)	5.13% (inactive)	9.44% (inactive)
COc1cc(OC)c2c(c1)OC(c1ccc(OC)c(OC)c1)C(O)C2=O (centres undefined)	524	2.6% (inactive)	-8.9% (inactive)	104	-60% (inactive)	115	-0.5 (inactive)	-2.5e-05 (inactive)	0.00643 (inactive)	10.3% (inactive)	3.76% (inactive)
OCc1cn(-c2ccccc2)nc1-c1ccc2c(c1)OCCO2	438	4.2% (inactive)	-10.7% (inactive)	99.4	-84% (inactive)	112	-0.532 (inactive)	-4.4e-05 (inactive)	0.00702 (inactive)	-51.8% (inactive)	-135% (inactive)
COC(=O)N1CC(c2ccccc2)CC1=O (centres undefined)	639	-0.6% (inactive)	-22.4% (inactive)	119	-61.9% (inactive)	73	-0.47 (inactive)	-0.000268 (inactive)	0.00505 (inactive)	7.79% (inactive)	16.7% (inactive)
Cc1cccc(-n2c(O)c(C=Nc3ccccc3N)c(=O)[nH]c2=O)c1	444	6% (inactive)	-8.1% (inactive)	101	-29.2% (inactive)	120	-0.414 (inactive)	-0.000142 (inactive)	0.00576 (inactive)	13% (inactive)	25.3% (inactive)
Cc1nc2sc(C(c3cccs3)N3CC(C)CC(C)C3)c(O)n2n1 (centres undefined)	614	3.9% (inactive)	27.2% (inactive)	118	-12.3% (inactive)	109	-0.545 (inactive)	4.4e-06 (inactive)	0.00614 (inactive)	11.2% (inactive)	21.5% (inactive)
CS(=O)(=O)N(Cc1ccco1)CC(O)Cn1c2ccccc2c2ccccc21 (centres undefined)	314	3.3% (inactive)	3.9% (inactive)	103	-16.4% (inactive)	97.9	-0.388 (inactive)	1.5e-05 (inactive)	0.00353 (inactive)	13.7% (inactive)	35.1% (inactive)
CCCCCC1CC(CC(=O)O)C(=O)O1 (centres undefined)	230	-25.6% (inactive)	20.9% (inactive)	80.6	-70.3% (inactive)	126	-0.4 (inactive)	-5.4e-05 (inactive)	0.00366 (inactive)	7.61% (inactive)	23.6% (inactive)
COC(=O)CCCCCc1ccc(C(C)=O)s1	350	-6.3% (inactive)	10.5% (inactive)	101	-65.9% (inactive)	120	-0.496 (inactive)	-3.1e-05 (inactive)	0.00508 (inactive)	16.6% (inactive)	15.4% (inactive)
COc1ccc(S(=O)(=O)Cc2ccc(C(=O)NCCc3ccc(S(N)(=O)=O)cc3)o2)cc1	686	0.6% (inactive)	41.2% (active)	71.5	-51.1% (inactive)	114	-0.561 (inactive)	-2.1e-05 (inactive)	0.00625 (inactive)	9.1% (inactive)	28.2% (inactive)
CN(C)/C=C1\N=C(c2ccc3c(c2)OCO3)OC1=O	462	15.8% (inactive)	-17.4% (inactive)	104	46.5% (inactive)	108	-0.451 (inactive)	1.5e-05 (inactive)	0.0038 (inactive)	-20.5% (inactive)	-55.4% (inactive)
CCOc1ccccc1-n1c(SCC(=O)NC(C)CC)nnc1-c1ccoc1C (centres undefined)	608	-2.4% (inactive)	-1.9% (inactive)	105	-47.9% (inactive)	121	-0.439 (inactive)	-3.6e-05 (inactive)	0.00423 (inactive)	18.6% (inactive)	17.4% (inactive)
O=C(O)COc1ccc(S(=O)(=O)NCCc2ccccc2)cc1	596	-0.8% (inactive)	20.5% (inactive)	81.4	-54.3% (inactive)	119	-0.543 (inactive)	-6.9e-05 (inactive)	0.00764 (inactive)	13% (inactive)	24.1% (inactive)
S=c1[nH]nc(-c2cccc(Br)c2)o1	242	12.7% (inactive)	15.6% (inactive)	110	-57.8% (inactive)	120	-0.361 (inactive)	1.9e-05 (inactive)	0.0039 (inactive)	4.14% (inactive)	8.86% (inactive)
